Values without a mark were called inactive. Results filed as inconclusive are left out. Entries that show only a call come without a potency. Calls of active or inactive are those of the source. Unless noted, calls follow the shape of the dose curve; as a rule, active = well fitted curve in the direction sought with a large enough effect in the repeat runs; inconclusive = weak or mixed curves; inactive = no such curve, though single readings can be large; an effect the other way counts as inactive or inconclusive.
What was measured:
[1] = target: Progesterone receptor (Homo sapiens) (UniProt P06401); assay: qHTS assay to identify small molecule agonists of the progesterone receptor (PR) signaling pathway (AID 1346784; calls by dose curve; also: nearly all actives have a fitted effect of over 30% in size)
Sequence of Progesterone receptor (Homo sapiens) (P06401 whole entry, looked up): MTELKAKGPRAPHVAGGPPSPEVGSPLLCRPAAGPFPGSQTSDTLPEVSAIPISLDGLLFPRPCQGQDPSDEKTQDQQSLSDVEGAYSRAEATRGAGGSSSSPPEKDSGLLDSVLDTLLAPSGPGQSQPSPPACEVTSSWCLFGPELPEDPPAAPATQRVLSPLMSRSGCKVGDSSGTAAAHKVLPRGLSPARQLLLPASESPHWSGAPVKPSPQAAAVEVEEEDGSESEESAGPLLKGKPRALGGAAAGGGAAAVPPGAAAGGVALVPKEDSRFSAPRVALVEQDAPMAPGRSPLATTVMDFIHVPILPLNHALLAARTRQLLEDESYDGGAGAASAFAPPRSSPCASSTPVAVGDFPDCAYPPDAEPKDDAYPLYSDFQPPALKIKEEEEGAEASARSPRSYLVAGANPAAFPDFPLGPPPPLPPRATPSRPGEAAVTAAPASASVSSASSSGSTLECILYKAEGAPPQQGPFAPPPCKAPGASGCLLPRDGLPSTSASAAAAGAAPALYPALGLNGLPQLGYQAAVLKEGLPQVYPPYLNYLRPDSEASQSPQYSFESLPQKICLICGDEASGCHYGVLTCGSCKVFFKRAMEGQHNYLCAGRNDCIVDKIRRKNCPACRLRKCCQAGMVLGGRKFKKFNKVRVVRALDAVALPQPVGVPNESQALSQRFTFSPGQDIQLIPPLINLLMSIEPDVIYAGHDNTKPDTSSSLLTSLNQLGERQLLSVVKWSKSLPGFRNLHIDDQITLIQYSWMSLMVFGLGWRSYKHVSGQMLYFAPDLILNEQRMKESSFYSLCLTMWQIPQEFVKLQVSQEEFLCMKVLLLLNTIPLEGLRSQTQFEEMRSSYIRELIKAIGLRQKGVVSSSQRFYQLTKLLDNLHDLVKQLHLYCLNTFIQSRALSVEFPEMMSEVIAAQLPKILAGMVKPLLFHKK
How it was run: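 PR-UAS-bla HEK 293T cells (beta-lactamase reporter under UAS) in 2% charcoal-stripped FBS, dosed with 23 nL compound after 6 hr, incubated 16hr at 37C. LiveBLAzer B/G FRET substrate added, fluorescence read after 2 hours.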

[2] = target: Progesterone receptor (Homo sapiens) (UniProt P06401); assay: qHTS assay to identify small molecule antagonists of the progesterone receptor (PR) signaling pathway (AID 1346795; active = well fitted inhibition curve with a large enough effect in the signal ratio in the repeat runs, not every such curve was filed as active; the % refers to the signal ratio)
How it was run: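 PR-UAS-bla HEK293T cells with beta-lactamase reporter under UAS control, in 2% charcoal-stripped FBS, treated with compounds plus 1 nM promegestone (R5020, final) for 16 hr at 37C. Read-out: FRET beta-lactamase substrate fluorescence after 2 hr at room temperature.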

[3] = qHTS assay to identify small molecule antagonists of the progesterone receptor (PR) signaling pathway - cell viability counter screen (AID 1346798); also: series mostly up to about 92 µM; nearly all actives have a fitted effect of over 50% in size
How it was run: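 PR-UAS-bla HEK293T cells, 3,000/well in 2% charcoal-stripped FBS medium, dosed with compounds plus R5020 agonist and incubated 16 h at 37C. Viability then measured in the same wells by CellTiter-Glo luminescence after 30 min at RT.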

[4] = qHTS assay to identify small molecule agonists of the progesterone receptor (PR) signaling pathway - cell viability counter screen (AID 1346799; calls by dose curve; also: nearly all actives have a fitted effect of over 45% in size)
How it was run: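 Counter screen in the PR-UAS-bla HEK293T wells (2% charcoal-stripped FBS, 16 h compound exposure at 37 C) after the bla read. CellTiter-Glo added, 30 min at room temperature, luminescence read as cell viability.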

[5] = qHTS assay to identify small molecule antagonists of the TGF-beta/Smad signaling pathway - cell viability counter screen (AID 1346824); also: nearly all actives have a fitted effect of over 50% in size
How it was run: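 SBE-bla HEK 293T cells, incubated overnight, then compound plus 0.25 ng/mL TGF-beta1 (stock added) for 5 hr at 37 C. Viability was read in the same wells by CellTiter-Glo luminescence after 30 min at room temperature.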

[6] = qHTS assay to identify small molecule agonists of the TGF-beta/Smad signaling pathway - cell viability counter screen (AID 1346829); also: top concentration of the series differs between compounds; nearly all actives have a fitted effect of over 45% in size
How it was run: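 In parallel with the Smad reporter read, viability of HEK 293T cells stably carrying SBE-bla is quantified by ATP luminescence following 5 hr compound treatment.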

[7] = qHTS assay to identify small molecule agonists of the TGF-beta/Smad signaling pathway (AID 1346859; active = well fitted activation curve with a large enough effect in the signal ratio in the repeat runs, not every such curve was filed as active; the % refers to the signal ratio; also: series mostly up to about 77 µM)
How it was run: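 SBE-bla HEK293T cells plated overnight, then compound exposure for 5 h at 37 C. Beta-lactamase reporter read with LiveBLAzer B/G FRET substrate after 2 h at room temperature, fluorescence at 405 nm excitation, 460/530 nm emission.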

[8] = target: Thyrotropin-releasing hormone receptor (Homo sapiens) (UniProt P34981); assay: qHTS assay to identify small molecule antagonists of the thyrotropin-releasing hormone receptor (TRHR) signaling pathway (AID 1346877; active = well fitted inhibition curve with a large enough effect in the repeat runs, not every such curve was filed as active; also: series mostly up to about 51 µM)
Sequence of Thyrotropin-releasing hormone receptor (Homo sapiens) (P34981 whole entry, looked up): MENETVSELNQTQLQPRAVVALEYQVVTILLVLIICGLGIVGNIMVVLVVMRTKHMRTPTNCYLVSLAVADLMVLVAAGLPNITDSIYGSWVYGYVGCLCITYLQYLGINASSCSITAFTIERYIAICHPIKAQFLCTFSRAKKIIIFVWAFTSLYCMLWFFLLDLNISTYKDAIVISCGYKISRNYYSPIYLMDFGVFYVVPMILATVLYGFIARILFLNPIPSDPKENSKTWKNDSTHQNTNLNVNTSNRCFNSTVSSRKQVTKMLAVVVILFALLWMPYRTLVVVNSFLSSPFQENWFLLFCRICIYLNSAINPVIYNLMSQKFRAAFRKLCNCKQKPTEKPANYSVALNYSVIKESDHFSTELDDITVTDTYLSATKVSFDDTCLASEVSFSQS
How it was run: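 TRHR-expressing HEK293 cells were seeded, cultured 18 h at 37 °C, then loaded with calcium dye for 2 h. Compounds were pre-incubated 5 min at room temperature before 1 nM TRH (final) was added, and kinetic fluorescence was recorded for 3 min.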

[9] = target: Thyrotropin-releasing hormone receptor (Homo sapiens) (UniProt P34981); assay: qHTS assay to identify small molecule agonists of the thyrotropin-releasing hormone receptor (TRHR) signaling pathway (AID 1346891; calls by dose curve; also: series mostly up to about 58 µM)
How it was run: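 HEK293 cells expressing TRHR plated 18 h at 37 C/5% CO2, calcium dye-loaded 2 h at 37 C, then compound added (agonist mode); kinetic calcium fluorescence read 3 min at 1 s intervals; 15 concentrations in triplicate.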

[10] = Human pregnane X receptor (PXR) small molecule agonists, qHTS cell viability counter screen (AID 1346977); also: nearly all actives have a fitted effect of over 50% in size
How it was run: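 PXR-Luc HepG2 cells (2,000/well, 5% charcoal-stripped FBS) preincubated 5 hr, then exposed to compounds 24 hr at 37 C. Viability read in the same wells by CellTiter-Fluor fluorescence, reagent added at 23 hr, 1 hr incubation.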

[11] = Caspase-3/7 induction in HepG2 cells by small molecules, qHTS assay (AID 1346978); also: nearly all actives have a fitted effect of over 15% in size
How it was run: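 Wild-type HepG2 cells, 2,000/well, settled 5 hr at 37 C and 5% CO2, then compound-treated for 17 hr; caspase-3/7 activity read by luminescent Caspase-Glo 3/7 after 30 min at room temperature.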

[12] = Caspase-3/7 induction in CHO-K1 cells by small molecules, qHTS cell viability counter screen (AID 1346979); also: nearly all actives have a fitted effect of over 35% in size; also: potency is read from the fitted curve at half-maximal effect
How it was run: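 Wild-type CHO-K1 cells (1,500/well) treated with compound after 5 h plating; after 16 h at 37C, viability read as CellTiter-Fluor fluorescence following 1 h reagent incubation, in the same wells as the caspase read.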

[13] = Caspase-3/7 induction in CHO-K1 cells by small molecules, qHTS assay (AID 1346980); also: nearly all actives have a fitted effect of over 15% in size
How it was run: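 Wild-type CHO-K1 cells exposed to compounds for 17hr at 37 C, 5% CO2. Caspase-3/7 activity then measured by Caspase-Glo 3/7 luminescence after 30min at room temperature.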

[14] = Caspase-3/7 induction in HepG2 cells by small molecules, qHTS cell viability counter screen (AID 1346981); also: series mostly up to about 92 µM; nearly all actives have a fitted effect of over 30% in size
How it was run: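 Wild-type HepG2 cells (2,000/well) were allowed to settle for 5 hr at 37 C, 5% CO2, then dosed with compounds in DMSO by pin transfer. After 16 hr at 37 C, CellTiter-Fluor was added and fluorescence read 1 hr later.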

[15] = target: Nuclear receptor subfamily 1 group I member 2 (Homo sapiens) (UniProt O75469); assay: Human pregnane X receptor (PXR) small molecule agonists, qHTS assay (AID 1346982); also: nearly all actives have a fitted effect of over 35% in size
Sequence of Nuclear receptor subfamily 1 group I member 2 (Homo sapiens) (O75469 whole entry, looked up): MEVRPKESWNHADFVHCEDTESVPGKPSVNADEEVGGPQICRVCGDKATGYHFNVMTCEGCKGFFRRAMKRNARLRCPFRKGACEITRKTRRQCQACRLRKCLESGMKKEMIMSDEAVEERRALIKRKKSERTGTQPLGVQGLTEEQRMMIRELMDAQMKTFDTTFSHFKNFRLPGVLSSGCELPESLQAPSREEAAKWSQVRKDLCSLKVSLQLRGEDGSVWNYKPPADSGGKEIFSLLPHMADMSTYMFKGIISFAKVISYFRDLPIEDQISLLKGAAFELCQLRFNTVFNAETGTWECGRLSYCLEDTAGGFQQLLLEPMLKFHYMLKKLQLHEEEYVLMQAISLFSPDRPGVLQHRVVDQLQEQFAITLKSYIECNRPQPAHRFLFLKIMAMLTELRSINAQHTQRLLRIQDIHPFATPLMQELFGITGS
How it was run: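 PXR-Luc HepG2 cells (CYP3A4 promoter-driven luciferase) were seeded in medium with 5% charcoal-stripped FBS, left 5 hr at 37 C, then exposed to compounds in DMSO for 24 hr. Luminescence was read after ONE-Glo addition.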

[16] = target: Cytochrome P450 2D6 (Homo sapiens) (UniProt P10635); assay: Cytochrome P450 Family 2 Subfamily D Member 6 (CYP2D6) small molecule antagonists: luciferase reporter qHTS assay (AID 1671196); also: series mostly up to about 120 µM; nearly all actives have a fitted effect of over 50% in size
Sequence of Cytochrome P450 2D6 (Homo sapiens) (P10635 whole entry, looked up): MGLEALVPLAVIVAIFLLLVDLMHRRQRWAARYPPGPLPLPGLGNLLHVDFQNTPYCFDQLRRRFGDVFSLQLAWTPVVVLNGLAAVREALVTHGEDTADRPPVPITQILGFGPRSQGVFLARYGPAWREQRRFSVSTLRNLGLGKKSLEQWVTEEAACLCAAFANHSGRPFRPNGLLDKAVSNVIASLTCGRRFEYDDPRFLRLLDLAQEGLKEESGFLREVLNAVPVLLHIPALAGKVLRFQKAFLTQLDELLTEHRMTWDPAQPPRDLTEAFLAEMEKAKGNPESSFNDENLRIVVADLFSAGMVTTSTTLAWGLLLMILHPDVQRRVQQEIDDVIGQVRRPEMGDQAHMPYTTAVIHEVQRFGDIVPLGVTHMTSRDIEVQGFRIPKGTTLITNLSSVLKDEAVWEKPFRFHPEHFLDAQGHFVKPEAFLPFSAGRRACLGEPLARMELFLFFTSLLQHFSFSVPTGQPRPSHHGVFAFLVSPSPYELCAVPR
How it was run: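 CYP2D6 enzyme–substrate mix was held with compound for 10 min at room temperature, then NADPH regeneration solution was added and the reaction ran 1 h at room temperature. Luciferin product was detected by luminescence after 20 min with detection reagent.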

[17] = target: Cytochrome P450 2C19 (Homo sapiens) (UniProt P33261); assay: Cytochrome P450 Family 2 Subfamily C Member 19 (CYP2C19) small molecule antagonists: luciferase reporter qHTS assay (AID 1671197); also: series mostly up to about 120 µM; nearly all actives have a fitted effect of over 65% in size
Sequence of Cytochrome P450 2C19 (Homo sapiens) (P33261 whole entry, looked up): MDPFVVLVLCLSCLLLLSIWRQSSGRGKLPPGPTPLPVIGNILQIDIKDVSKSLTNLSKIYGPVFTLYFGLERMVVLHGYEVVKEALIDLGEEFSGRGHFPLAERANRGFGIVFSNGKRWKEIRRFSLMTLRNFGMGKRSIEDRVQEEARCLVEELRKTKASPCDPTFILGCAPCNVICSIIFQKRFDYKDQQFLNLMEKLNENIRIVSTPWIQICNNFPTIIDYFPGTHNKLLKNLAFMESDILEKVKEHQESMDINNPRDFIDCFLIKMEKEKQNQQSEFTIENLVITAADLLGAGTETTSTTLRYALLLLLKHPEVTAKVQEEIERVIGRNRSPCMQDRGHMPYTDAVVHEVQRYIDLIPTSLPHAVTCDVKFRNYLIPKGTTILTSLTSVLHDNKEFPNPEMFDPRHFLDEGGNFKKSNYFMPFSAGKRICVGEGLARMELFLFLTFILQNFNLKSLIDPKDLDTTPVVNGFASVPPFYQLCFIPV
How it was run: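 Compounds were tested on CYP2C19 activity via proluciferin conversion to luciferin. The 37C, 1 h reaction followed NADPH addition; detection reagent stopped it.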

[18] = target: Cytochrome P450 2C9 (Homo sapiens) (UniProt P11712); assay: Cytochrome P450 Family 2 Subfamily C Member 9 (CYP2C9) small molecule antagonists: luciferase reporter qHTS assay (AID 1671198)
Sequence of Cytochrome P450 2C9 (Homo sapiens) (P11712 whole entry, looked up): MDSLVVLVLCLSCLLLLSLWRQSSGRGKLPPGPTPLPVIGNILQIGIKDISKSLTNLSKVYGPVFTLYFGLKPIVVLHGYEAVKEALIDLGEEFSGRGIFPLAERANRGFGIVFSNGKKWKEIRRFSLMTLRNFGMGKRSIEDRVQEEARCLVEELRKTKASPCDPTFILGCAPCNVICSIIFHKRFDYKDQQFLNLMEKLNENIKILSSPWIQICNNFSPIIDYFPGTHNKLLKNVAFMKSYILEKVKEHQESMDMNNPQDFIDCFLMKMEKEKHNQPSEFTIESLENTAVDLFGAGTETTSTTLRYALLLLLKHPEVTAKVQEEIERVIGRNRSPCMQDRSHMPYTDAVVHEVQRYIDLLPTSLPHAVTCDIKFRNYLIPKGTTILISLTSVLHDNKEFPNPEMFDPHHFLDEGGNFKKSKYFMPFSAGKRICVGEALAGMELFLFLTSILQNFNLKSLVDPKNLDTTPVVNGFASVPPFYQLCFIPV
How it was run: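 P450-Glo proluciferin substrate with CYP2C9 enzyme; 10 min RT preincubation, then NADPH regeneration 1 h at 37C; luciferin detection reagent 20 min RT, luminescence in relative luminescence units.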

Row | SMILES | outcome [1] | Potency [2] | Potency [3] | Potency [4] | Potency [5] | Potency [6] | Potency [7] | Potency [8] | Potency [9] | Potency [10] | Potency [11] | Potency [12] | Potency [13] | Potency [14] | Potency [15] | Potency [16] | Potency [17] | Potency [18]
1 | Cc1cnccn1 | inactive | inactive | inactive | inactive | inactive | inactive | inactive | inactive | inactive | inactive | inactive | inactive | inactive | inactive | inactive | inactive | inactive | inactive
2 | Clc1cccnc1 | inactive | inactive | inactive | inactive | inactive | inactive | inactive | inactive | inactive | inactive | inactive | inactive | inactive | inactive |  |  | inactive | inactive
3 | C=CC(=O)OCCC#N | inactive | inactive | inactive | inactive | inactive | inactive | inactive | inactive | inactive | inactive | inactive | 61.5 µM (active) | inactive | inactive | inactive | inactive | inactive | inactive

Source: PubChem BioAssay (Tox21)
